Compound activity: PubChem BioAssay, several laboratories
Rtt109 HAT inh: blocks Candida albicans Rtt109/Vps75 acetyltransferase activity; Q5AAJ8; AID 540336; purified Rtt109/Vps75, ThioGlo CoA-SH fluorescence, 4 h; inhibition, % at 34.9 µM; hit rate 0.16% among 330,000;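 active = inhibition of at least 50% in every replicate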
TLR9-MyD88 inh: inhibitors of human TLR9-MyD88 binding. CHO BLA complementation TLR9-MyD88, CCF4 FRET ratio. hit rate 0.21% among 340,000. Q9NR96+Q99836. inhibition, % at 4.98 µM. AID 504734;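 active = inhibition above the mean over all tested compounds plus 3 SD, cut at about 21% in these data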;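 also: 0% = DMSO only wells and 100% = clavulanate BLA inhibitor control wells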
NOD2-RIPK2 inh: blocks binding of human NOD2 to RIPK2; hit rate 0.38% among 360,000; inhibition, % at 4.98 µM; AID 624267; CHO BLA complementation NOD2-RIPK2, CCF4 ratio; O43353; in the data active = inhibition above about 21%;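 also: 0% = vehicle only and 100% = reference blocker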
TLR4-MyD88 BLA: inhibitors of human TLR4-MyD88 binding | HeLa CL3-4 TLR4/MyD88 BLA complementation, FRET ratio | inhibition, % at 8.4 µM | hit rate 0.18% among 200,000 | AID 861; in the data active = inhibition above about 25%;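 also: 0% = vehicle and 100% = reference inhibitor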
LANA-H2A inh: blocks KSHV LANA binding to histone H2A/H2B; inhibition, % (concentration not given with the values); Q9QR71; hit rate 0.6% among 320,000; cell-free LANA-H2A/H2B peptide, fluorescence polarization; in the data active = inhibition mostly above about 10%, no sharp cut-off; inactive = mostly below about 6.7%
Target sequence (Q9QR71 whole entry, looked up): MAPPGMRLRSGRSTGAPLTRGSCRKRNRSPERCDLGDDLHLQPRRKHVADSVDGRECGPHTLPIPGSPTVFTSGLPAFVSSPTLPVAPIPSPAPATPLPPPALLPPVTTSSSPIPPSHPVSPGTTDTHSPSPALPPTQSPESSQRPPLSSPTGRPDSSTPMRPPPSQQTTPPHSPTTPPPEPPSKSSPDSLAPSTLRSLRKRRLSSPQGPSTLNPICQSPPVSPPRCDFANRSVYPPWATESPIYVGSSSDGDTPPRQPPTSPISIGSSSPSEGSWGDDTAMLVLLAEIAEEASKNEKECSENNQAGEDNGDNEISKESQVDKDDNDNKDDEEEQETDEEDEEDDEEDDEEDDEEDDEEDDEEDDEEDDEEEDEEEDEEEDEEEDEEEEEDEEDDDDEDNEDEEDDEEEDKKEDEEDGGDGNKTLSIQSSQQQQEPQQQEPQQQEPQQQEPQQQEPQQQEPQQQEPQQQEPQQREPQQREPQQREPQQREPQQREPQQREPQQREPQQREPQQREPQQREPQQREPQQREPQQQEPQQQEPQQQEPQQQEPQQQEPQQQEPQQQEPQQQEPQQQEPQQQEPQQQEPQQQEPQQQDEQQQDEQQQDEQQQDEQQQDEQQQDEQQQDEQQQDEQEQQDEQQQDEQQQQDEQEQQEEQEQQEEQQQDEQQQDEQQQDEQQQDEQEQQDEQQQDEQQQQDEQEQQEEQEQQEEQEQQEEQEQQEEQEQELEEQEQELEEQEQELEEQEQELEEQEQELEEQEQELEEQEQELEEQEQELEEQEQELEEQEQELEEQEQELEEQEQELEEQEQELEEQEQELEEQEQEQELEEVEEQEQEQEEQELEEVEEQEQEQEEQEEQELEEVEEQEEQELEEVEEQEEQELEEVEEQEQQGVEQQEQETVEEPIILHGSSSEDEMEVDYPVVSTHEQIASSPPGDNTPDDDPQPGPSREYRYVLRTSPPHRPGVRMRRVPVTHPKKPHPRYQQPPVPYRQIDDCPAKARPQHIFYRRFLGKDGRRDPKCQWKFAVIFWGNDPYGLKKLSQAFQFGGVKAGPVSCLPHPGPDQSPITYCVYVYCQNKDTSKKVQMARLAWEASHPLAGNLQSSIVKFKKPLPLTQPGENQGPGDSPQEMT
HTR2A ag: mouse HTR2A agonism via beta-arrestin recruitment. hit rate 0.66% among 360,000. AID 624169. activation, % at 7.6 µM. CHO-K1 mHTR2A beta-arrestin complementation, luminescence; percent of 30 µM serotonin response. P35363;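 active = activation above a run cutoff, the mean activation of all tested compounds plus 3 SD, cut at about 14% in these data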;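 also: 0% = plate median of compound wells and 100% = 30 µM serotonin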
OPRM1 ag: OPRM1 agonism in mouse HTR2A counterscreen | hit rate 5.3% among 2,300 | activation, % at 9.3 µM | shares compounds with HTR2A ag | AID 624380 | U2OS OPRM1 beta-arrestin PathHunter, luminescence; DMSO 0%, DAMGO 9.3 µM 100%;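 active = mean activation above the mean of DMSO-only wells plus 3 SD, cut at about 0.5% in these data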
m5-HT2A ag conf: confirmation of mouse HTR2A serotonin receptor agonists; shares compounds with HTR2A ag; CHO-K1 PathHunter beta-arrestin recruitment, luminescence; DMSO 0%, 30 µM serotonin 100%; activation, % at 7.6 µM; hit rate 19% among 2,300;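 active = mean activation across triplicates above the hit threshold derived in the original primary screen, cut at about 15% in these data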
An asterisk follows results filed as active; . = no result given. Most compounds without a hit are left out; they make up all but 1.8% or so of the library.

SMILES | Rtt109 HAT inh | TLR9-MyD88 inh | NOD2-RIPK2 inh | TLR4-MyD88 BLA | LANA-H2A inh | HTR2A ag | OPRM1 ag | m5-HT2A ag conf
Cc1ccc(-c2nnc(Nc3ccc4c(c3)OCO4)c3ccccc23)cc1S(N)(=O)=O | 4 | 7 | 11 | -7 | . | 15* | 0 | 4
C=CCNc1ncnc2c1cnn2-c1ccc(C)cc1C | 6 | 8 | -5 | 8 | 2 | -1 | . | .
CC(=O)OC[C@@H]1CN(Cc2ccccc2)C[C@H](n2cnc3c(NCC(C)C)ncnc32)O1 | . | . | -9 | . | . | -2 | . | .
CC1(C)OC(=O)C2=C(C[C@@H](C3CCCCC3)O[C@H]2c2ccccc2)O1 | . | . | -12 | . | . | 5 | . | .
O=C1c2ccccc2C(c2nnnn2Cc2ccccc2)N1Cc1ccco1 (stereo unspecified) | . | . | 4 | . | . | -3 | . | .
CCOc1nc(-c2ccc(Cl)cc2)nc2ccccc12 | -2 | 6 | -1 | -7 | 2 | 27* | 0 | 1
CC(C)Cc1cc(C(=O)Nc2ccc(F)cc2F)no1 | 7 | -1 | 0 | -12 | -3 | 18* | -1 | -3
COc1ccccc1Nc1nc(N)nc(CSc2nncn2C)n1 | 3 | -5 | -14 | 7 | -5 | 15* | 0 | 3
CN(Cc1ccccc1)C(=O)[C@@H]1CCCN1C(=O)[C@@H]1CCCN1C(=O)c1ccccc1 | . | . | -5 | . | . | 9 | . | .
CCC(=O)Nc1cccc2cccnc12 | . | 1 | 0 | -3 | -3 | -3 | . | .
O=C(c1ccc([N+](=O)[O-])cc1)N1CCCC1 | -6 | 2 | -8 | . | -3 | 2 | . | .
Cc1ccccc1NCC(=O)N/N=C/c1c(C)c(C(=O)c2ccc(Cl)cc2)n2ccccc12 | 7 | -7 | -8 | -12 | 1 | 15* | 0 | 24*
N#Cc1ccc(C23CC4(C2)[C@H](CN(CC2CCCCC2)[C@@H]4c2ccccc2)C3c2ccc(Cl)nc2)cc1 (stereo partly specified) | 7 | -3 | 5 | . | -6 | -2 | . | .
CC(=O)Nc1ccc(S(=O)(=O)NCCC(=O)N2CCN(C(c3ccccc3)c3ccccc3)CC2)cc1 | 9 | 1 | -6 | . | 7 | 16* | 0 | -5
CCCn1c(=O)c2[nH]c(-c3ccc(OCC(=O)Nc4ccc(C#N)cc4)cc3)nc2n(CCC)c1=O | -3 | -7 | -8 | . | 0 | 16* | 0 | -4
CN1CCc2c(sc(/N=C/c3cc(Cl)ccc3O)c2C#N)C1 | 0 | -9 | -16 | . | -6 | 19* | -1 | 65*
COc1ccc(NC(=O)C2CCN(c3nc(-c4ccc(OC)cc4)no3)CC2)cc1 | 5 | 10 | 3 | . | 0 | 17* | 0 | 0
COC(=O)c1cc2ccsc2n1CC(=O)Nc1cc(Cl)ccc1OC | -1 | 3 | -4 | 5 | 5 | 19* | -1 | -4
CCOC(=O)C1=NN(c2ccccc2)C2C(=O)N(c3ccccc3OC)C(=O)C12 (stereo unspecified) | 1 | 8 | 8 | . | -4 | 7 | . | .
OCC1(Cc2cccc(C(F)(F)F)c2)CCN(Cc2cc3ccccc3o2)CC1 | -10 | -28 | -2 | 0 | 0 | 24* | 0 | 64*
CC(=O)Nc1ccc(SCCN2CC[C@@H](O)CCC2=O)cc1 | -6 | 0 | 8 | . | 0 | 30* | -1 | -4
O=S1(=O)CCOCCCN1Cc1ccccc1Br | 1 | -9 | 0 | . | 2 | -4 | . | .
CCOC(=O)C1(C)CCCN1C(=O)c1ccccc1OC (stereo unspecified) | . | . | -6 | . | . | 15* | -1 | -4
COc1ccc2c(CN3CCN(c4ccc(Cl)c(Cl)c4)CC3)cc(=O)oc2c1 | . | . | 5 | . | . | 12 | . | .
O=S(=O)(NCCSc1ccccc1)c1cccs1 | -6 | 1 | 0 | -3 | 1 | 15* | -1 | -5
SMILES | Rtt109 HAT inh | TLR9-MyD88 inh | NOD2-RIPK2 inh | TLR4-MyD88 BLA | LANA-H2A inh | HTR2A ag | OPRM1 ag | m5-HT2A ag conf
CC(=O)c1cccc(OCC(O)CNCC2COc3ccccc3O2)c1 (stereo unspecified) | 5 | -14 | -4 | . | 2 | 26* | 0 | 59*
O=C1C2C(c3cccc(/C=C/c4ccccc4)c3)CC=CC2C(c2ccc3ccccc3c2)N1Cc1ccccc1 (stereo unspecified) | 0 | -10 | 0 | . | 2 | 2 | . | .
Cc1cc(C)c(C(=O)/C=C/c2cccc3ccccc23)c(=O)[nH]1 | 0 | 15 | 7 | 1 | -1 | -7 | . | .
O=C(Cc1ccccc1)c1ccc(O)cc1O | 1 | -13 | -9 | . | . | -2 | . | .
O=C(Nc1ccccc1O)c1c(O)c2c([nH]c1=O)CCCC2 | 6 | 14 | -1 | 0 | -3 | 15* | 0.8* | 5
CN1C(C(=O)NCc2cccc(C(F)(F)F)c2)CC2Cn3c(nc4cc(Cl)c(Cl)cc43)C21 (stereo unspecified) | 5 | -6 | -1 | . | -9 | 20* | 0 | -5
COc1ccc2c(C)cc(=O)oc2c1 | -1 | -10 | -15 | . | . | 29* | -1 | 37*
COc1ccc(-c2cc3nc4n(c(=O)c3s2)CCC4)cc1 | -2 | 8 | 6 | -4 | -2 | 1 | . | .
O=C(NCC(O)c1nc2ccccc2[nH]1)c1cc2ccccc2[nH]1 (stereo unspecified) | . | . | -1 | . | . | -8 | . | .
Cc1nc2cc(Oc3nc(NCCN(C)C)nc4ccsc34)ccc2s1 | . | . | 5 | . | . | 34* | -1 | 4
COc1ccccc1C(=O)COC(=O)c1cc(S(=O)(=O)N2CCCCC2)ccc1N1CCOCC1 | 3 | -9 | -6 | . | -6 | 17* | 0 | -1
N#Cc1c(-c2ccccc2)cc(C2CC2)nc1N | -1 | 5 | -4 | 9 | 1 | 0 | . | .
CCCCCCCC(=O)NNC(=O)c1ccc([N+](=O)[O-])cc1 | 0 | -7 | 2 | 10 | 3 | 0 | . | .
COC(=O)c1cc(=O)n(Cc2ccc3c(c2)OCO3)c(=Nc2ccc(F)c(Cl)c2)s1 | -3 | -7 | -2 | 6 | 5 | 14* | 0 | 0
CCN(CC(=O)Nc1ccc2c(c1)OCCO2)C(=O)CC(NC(C)=O)c1ccccc1 (stereo unspecified) | -6 | 8 | -79 | . | 0 | 18* | -1 | -3
COc1cccc(CNC(=O)[C@@H]2CCCN2C(=O)[C@@H]2CCCN2C(=O)c2cccc(OC)c2)c1 | . | . | -7 | . | . | 3 | . | .
O=C(CN(Cc1ccc(Br)cc1)S(=O)(=O)c1ccccc1)NCc1cccnc1 | 3 | -5 | 4 | . | 4 | 1 | . | .
CCc1ccccc1NC(=O)c1ccccc1N1C(=O)C2C3C=CC(C3)C2C1=O (stereo unspecified) | 6 | -2 | -12 | . | -3 | 16* | 0 | 1
CCCNC(=O)C1(C)CCN(C(=O)COc2ccc(C(C)(C)C)cc2)C1 (stereo unspecified) | . | . | 14 | . | . | 10 | . | .
